The source made the active and inactive calls. The calls were made as follows: active = hit-call score of the fitted dose curve at least 0.9, where 1 is the maximum; inactive = score below 0.9.
Experiments:
[1] = read-out: Fatty acid synthase (Homo sapiens) (UniProt P49327); assay: LTEA_HepaRG_FASN: Life Technologies and Expression Analysis (LTEA) Assay for Fatty Acid Synthase (FASN) using HepaRG (AID 2283448); details: mRNA level, 48 h; actives raise or lower the signal
In short: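 FASN expression changes, up or down relative to 0.5% DMSO, were measured by qRT-PCR in human HepaRG cells after 48 h treatment with chemicals at eight concentrations (half-log steps from 100 uM).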

[2] = read-out: Cyclin D2 (CCND2), CCND2 (gene 894); assay: LTEA_HepaRG_CCND2: Life Technologies and Expression Analysis (LTEA) Assay for Cyclin D2 (CCND2) using HepaRG (AID 2283449); details: mRNA level, 48 h; actives raise or lower the signal;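 also: CCND2 transcript measured by TaqMan qRT-PCR and normalised to three housekeeping genes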
In short: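 Differentiated human HepaRG cells were exposed for 48 h in serum-free induction medium to eight half-log concentrations topping at 100 uM (0.5% DMSO vehicle). CCND2 mRNA was quantified by TaqMan qRT-PCR, normalised to ACTB, GAPDH and POLR2A, and fitted bidirectionally against DMSO.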

[3] = read-out: Cyclin Dependent Kinase Inhibitor 1A (CDKN1A), CDKN1A (gene 1026); assay: LTEA_HepaRG_CDKN1A: Life Technologies and Expression Analysis (LTEA) Assay for Cyclin Dependent Kinase Inhibitor 1A (CDKN1A) using HepaRG (AID 2283450); details: mRNA level, 48 h; actives raise or lower the signal
In short: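 Cryopreserved HepaRG cells were plated and cultured 48 h, then switched to serum-free induction medium. Chemicals (eight half-log concentrations, top 100 uM, 0.5% DMSO) were applied for 48 h. Lysates underwent qRT-PCR for CDKN1A with housekeeping normalization.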

[4] = read-out: Cyclin D1 (CCND1), CCND1 (gene 595); assay: LTEA_HepaRG_CCND1: Life Technologies and Expression Analysis (LTEA) Assay for Cyclin D1 (CCND1) using HepaRG (AID 2283451); details: mRNA level, 48 h; actives raise or lower the signal;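 as to AC50: TaqMan qRT-PCR transcript level normalised to ACTB GAPDH and POLR2A housekeeping genes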
In short: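 Human liver HepaRG line; 48 h dosing, 8 conc. ≤100 uM, 0.5% DMSO; TaqMan qRT-PCR mRNA, 3 housekeeping genes; bidirectional curve fit vs DMSO.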

[5] = read-out: flavin-containing dimethylaniline monooxygenases 3 (FMO3), FMO3 (gene 2328); assay: LTEA_HepaRG_FMO3: Life Technologies and Expression Analysis (LTEA) Assay for flavin-containing dimethylaniline monooxygenases 3 (FMO3) using HepaRG (AID 2283453); details: mRNA level, 48 h; actives raise or lower the signal
In short: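 Differentiated HepaRG cells in serum-free induction medium, exposed 48 h in duplicate to 8 half-log concentrations up to 100 uM in 0.5% DMSO. FMO3 mRNA by qRT-PCR, normalized to ACTB, GAPDH, POLR2A; bidirectional fit vs DMSO.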

[6] = read-out: Cytochrome P450 (CYP1A1), CYP1A1 (gene 1543); assay: LTEA_HepaRG_CYP1A1: Life Technologies and Expression Analysis (LTEA) Assay for Cytochrome P450 (CYP1A1) using HepaRG (AID 2283454); details: mRNA level, 48 h; actives raise or lower the signal
In short: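 Induction of CYP1A1 mRNA in a human hepatic cell line was measured 48 h after dosing, with 1 mM phenobarbital as induction positive control and 0.5% DMSO vehicle as baseline for bidirectional curve fitting.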

[7] = read-out: Forkhead box O1 (FOXO1), FOXO1 (gene 2308); assay: LTEA_HepaRG_FOXO1: Life Technologies and Expression Analysis (LTEA) Assay for Forkhead box O1 (FOXO1) using HepaRG (AID 2283456); details: mRNA level, 48 h; actives raise or lower the signal
In short: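 Differentiated human HepaRG cells in serum-free induction medium were exposed in duplicate for 48 h to eight half-log concentrations (top 100 uM, 0.5% DMSO). FOXO1 mRNA was measured by TaqMan qRT-PCR, normalised to ACTB, GAPDH and POLR2A, and fitted bidirectionally against DMSO.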

[8] = CEETOX_H295R_TESTO: CeeTox H295R High-throughput Steroidogenesis Assay for Testosterone (TESTO) (AID 2283457); details: actives raise or lower the signal;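 also: cells exposed to chemicals for 48 h before medium collection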
In short: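 Testosterone synthesis is assessed in human adrenocortical H295R cells after 48 h of chemical exposure, using HPLC-MS/MS of extracted medium. Activity is fitted in both directions against DMSO control.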

[9] = read-out: growth arrest and DNA damage 45 (GADD45A), GADD45A (gene 1647); assay: LTEA_HepaRG_GADD45A: Life Technologies and Expression Analysis (LTEA) Assay for growth arrest and DNA damage 45 (GADD45A) using HepaRG (AID 2283458); details: mRNA level, 48 h; actives raise or lower the signal
In short: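 Cells plated and cultured 48 h, switched to serum-free induction medium, then dosed for 48 h (100 uM top, half-log dilutions, 0.5% DMSO). RNA was isolated and transcript measured by Fluidigm qRT-PCR.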

[10] = read-out: Forkhead box O3 (FOXO3), FOXO3 (gene 2309); assay: LTEA_HepaRG_FOXO3: Life Technologies and Expression Analysis (LTEA) Assay for Forkhead box O3 (FOXO3) using HepaRG (AID 2283459); details: mRNA level, 48 h; actives raise or lower the signal
In short: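 Differentiated human HepaRG cells in serum-free induction medium were exposed in duplicate for 48 h to eight half-log concentrations up to 100 uM in 0.5% DMSO. FOXO3 mRNA was quantified by qRT-PCR, normalized to ACTB, GAPDH and POLR2A, with bidirectional fitting versus DMSO.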

[11] = read-out: ABC Transporter (ABCB1), ABCB1 (gene 5243); assay: LTEA_HepaRG_ABCB1: Life Technologies and Expression Analysis (LTEA) Assay for ABC Transporter (ABCB1) using HepaRG (AID 2283460); details: mRNA level, 48 h; actives raise or lower the signal
In short: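 Differentiated human HepaRG cells, plated 48 h then switched to serum-free induction medium, were exposed in duplicate to eight half-log concentrations up to 100 uM in 0.5% DMSO for 48 h. ABCB1 mRNA was measured by TaqMan qRT-PCR, normalized to ACTB/GAPDH/POLR2A.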

[12] = read-out: growth arrest and DNA damage 45 (GADD45B), GADD45B (gene 4616); assay: LTEA_HepaRG_GADD45B: Life Technologies and Expression Analysis (LTEA) Assay for growth arrest and DNA damage 45 (GADD45B) using HepaRG (AID 2283461); details: mRNA level, 48 h; actives raise or lower the signal
In short: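 Values are bidirectional concentration-response fits against 0.5% DMSO controls. Underlying data: qRT-PCR mRNA levels in human HepaRG liver cells treated 48 h in serum-free induction medium, eight concentrations topping at 100 uM.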

[13] = read-out: ABC Transporter (ABCC3), ABCC3 (gene 8714); assay: LTEA_HepaRG_ABCC3: Life Technologies and Expression Analysis (LTEA) Assay for ABC Transporter (ABCC3) using HepaRG (AID 2283462); details: mRNA level, 48 h; actives raise or lower the signal
In short: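 Differentiated HepaRG liver cells receive test chemicals at eight concentrations (max 100 uM) for 48 h. Expression of ABCC3 is quantified by qRT-PCR against ACTB, GAPDH and POLR2A, and activity is fitted in both directions against the DMSO control.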

[14] = read-out: ABC Transporter (ABCB11), ABCB11 (gene 8647); assay: LTEA_HepaRG_ABCB11: Life Technologies and Expression Analysis (LTEA) Assay for ABC Transporter (ABCB11) using HepaRG (AID 2283463); details: mRNA level, 48 h; actives raise or lower the signal
In short: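 Differentiated human HepaRG cells were exposed for 48 h in serum-free induction medium to eight half-log concentrations up to 100 uM in 0.5% DMSO. ABCB11 mRNA was quantified by qRT-PCR, normalized to ACTB, GAPDH and POLR2A, and fitted bidirectionally versus DMSO.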

[15] = read-out: ABC Transporter (ABCC2), ABCC2 (gene 1244); assay: LTEA_HepaRG_ABCC2: Life Technologies and Expression Analysis (LTEA) Assay for ABC Transporter (ABCC2) using HepaRG (AID 2283464); details: mRNA level, 48 h; actives raise or lower the signal
In short: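 Gene expression of ABCC2 was determined by qRT-PCR in HepaRG cells exposed 48 h to chemicals (highest 100 uM, half-log dilutions). Activity was fitted in both directions relative to 0.5% DMSO vehicle.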

[16] = read-out: Broad substrate specificity ATP-binding cassette transporter ABCG2 (Homo sapiens) (UniProt Q9UNQ0); assay: LTEA_HepaRG_ABCG2: Life Technologies and Expression Analysis (LTEA) Assay for ABC Transporter (ABCG2) using HepaRG (AID 2283465); details: mRNA level, 48 h; actives raise or lower the signal
In short: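 Differentiated HepaRG cells in serum-free induction medium were exposed for 48 h, in duplicate, to eight half-log concentrations up to 100 uM in 0.5% DMSO. ABCG2 mRNA was measured by TaqMan qRT-PCR, normalized to ACTB, GAPDH and POLR2A, and fitted bidirectionally versus DMSO.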

[17] = read-out: ATP-citrate lyase (ACLY), ACLY (gene 47); assay: LTEA_HepaRG_ACLY: Life Technologies and Expression Analysis (LTEA) Assay for ATP-citrate lyase (ACLY) using HepaRG (AID 2283466); details: mRNA level, 48 h; actives raise or lower the signal
In short: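 Differentiated human HepaRG cells in serum-free induction medium exposed 48 h, in duplicate, to eight half-log concentrations from 100 uM top in 0.5% DMSO; ACLY mRNA measured by qRT-PCR, normalized to ACTB, GAPDH, POLR2A, fitted bidirectionally versus DMSO.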

[18] = read-out: Peroxisomal acyl-coenzyme A oxidase 1 (ACOX1) gene, ACOX1 (gene 51); assay: LTEA_HepaRG_ACOX1: Life Technologies and Expression Analysis (LTEA) Assay for Peroxisomal acyl-coenzyme A oxidase 1 (ACOX1) gene using HepaRG (AID 2283467); details: mRNA level, 48 h; actives raise or lower the signal
In short: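 Differentiated human HepaRG cells were exposed in duplicate for 48 h in serum-free induction medium to eight half-log concentrations up to 100 uM in 0.5% DMSO. ACOX1 mRNA was then quantified by TaqMan qRT-PCR, normalized to ACTB, GAPDH and POLR2A.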

[19] = read-out: catalase (CAT), CAT (gene 847); assay: LTEA_HepaRG_CAT: Life Technologies and Expression Analysis (LTEA) Assay for catalase (CAT) using HepaRG (AID 2283452); details: mRNA level, 48 h; actives raise or lower the signal
In short: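 Differentiated HepaRG cells in serum-free induction medium were dosed 48 h in duplicate, eight half-log concentrations from 100 uM in 0.5% DMSO. Transcript measured by TaqMan qRT-PCR, normalised to ACTB/GAPDH/POLR2A, fitted bidirectionally against DMSO.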

[20] = read-out: CFLAR gene, CFLAR (gene 8837); assay: LTEA_HepaRG_CFLAR: Life Technologies and Expression Analysis (LTEA) Assay for CFLAR gene using HepaRG (AID 2283455); details: mRNA level, 48 h; actives raise or lower the signal
In short: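 HepaRG cells were plated for 48 h, switched to serum-free induction medium, then exposed in duplicate for 48 h to 8 concentrations (top 100 uM, half-log steps, 0.5% DMSO). CFLAR mRNA was measured by qRT-PCR, normalized to ACTB, GAPDH and POLR2A.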

Measured: AC50

Sequence of Broad substrate specificity ATP-binding cassette transporter ABCG2 (Homo sapiens) (Q9UNQ0 whole entry, looked up): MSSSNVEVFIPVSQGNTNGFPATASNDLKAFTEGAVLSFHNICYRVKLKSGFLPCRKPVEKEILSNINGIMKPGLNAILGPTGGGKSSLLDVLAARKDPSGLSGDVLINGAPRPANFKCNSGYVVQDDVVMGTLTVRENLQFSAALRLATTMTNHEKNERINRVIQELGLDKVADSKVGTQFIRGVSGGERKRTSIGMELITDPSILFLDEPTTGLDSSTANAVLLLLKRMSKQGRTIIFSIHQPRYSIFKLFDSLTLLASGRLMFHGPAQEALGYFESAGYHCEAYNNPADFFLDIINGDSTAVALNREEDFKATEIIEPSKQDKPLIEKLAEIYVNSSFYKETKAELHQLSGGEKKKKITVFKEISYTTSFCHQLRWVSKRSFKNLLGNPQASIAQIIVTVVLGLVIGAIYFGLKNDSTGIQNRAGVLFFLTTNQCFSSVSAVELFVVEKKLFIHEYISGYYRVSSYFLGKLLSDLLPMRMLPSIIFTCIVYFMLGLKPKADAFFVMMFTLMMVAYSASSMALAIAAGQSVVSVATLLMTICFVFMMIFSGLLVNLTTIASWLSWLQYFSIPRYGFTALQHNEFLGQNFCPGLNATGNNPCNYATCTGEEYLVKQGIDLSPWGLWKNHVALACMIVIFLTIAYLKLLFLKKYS
Sequence of Fatty acid synthase (Homo sapiens) (P49327 whole entry, looked up): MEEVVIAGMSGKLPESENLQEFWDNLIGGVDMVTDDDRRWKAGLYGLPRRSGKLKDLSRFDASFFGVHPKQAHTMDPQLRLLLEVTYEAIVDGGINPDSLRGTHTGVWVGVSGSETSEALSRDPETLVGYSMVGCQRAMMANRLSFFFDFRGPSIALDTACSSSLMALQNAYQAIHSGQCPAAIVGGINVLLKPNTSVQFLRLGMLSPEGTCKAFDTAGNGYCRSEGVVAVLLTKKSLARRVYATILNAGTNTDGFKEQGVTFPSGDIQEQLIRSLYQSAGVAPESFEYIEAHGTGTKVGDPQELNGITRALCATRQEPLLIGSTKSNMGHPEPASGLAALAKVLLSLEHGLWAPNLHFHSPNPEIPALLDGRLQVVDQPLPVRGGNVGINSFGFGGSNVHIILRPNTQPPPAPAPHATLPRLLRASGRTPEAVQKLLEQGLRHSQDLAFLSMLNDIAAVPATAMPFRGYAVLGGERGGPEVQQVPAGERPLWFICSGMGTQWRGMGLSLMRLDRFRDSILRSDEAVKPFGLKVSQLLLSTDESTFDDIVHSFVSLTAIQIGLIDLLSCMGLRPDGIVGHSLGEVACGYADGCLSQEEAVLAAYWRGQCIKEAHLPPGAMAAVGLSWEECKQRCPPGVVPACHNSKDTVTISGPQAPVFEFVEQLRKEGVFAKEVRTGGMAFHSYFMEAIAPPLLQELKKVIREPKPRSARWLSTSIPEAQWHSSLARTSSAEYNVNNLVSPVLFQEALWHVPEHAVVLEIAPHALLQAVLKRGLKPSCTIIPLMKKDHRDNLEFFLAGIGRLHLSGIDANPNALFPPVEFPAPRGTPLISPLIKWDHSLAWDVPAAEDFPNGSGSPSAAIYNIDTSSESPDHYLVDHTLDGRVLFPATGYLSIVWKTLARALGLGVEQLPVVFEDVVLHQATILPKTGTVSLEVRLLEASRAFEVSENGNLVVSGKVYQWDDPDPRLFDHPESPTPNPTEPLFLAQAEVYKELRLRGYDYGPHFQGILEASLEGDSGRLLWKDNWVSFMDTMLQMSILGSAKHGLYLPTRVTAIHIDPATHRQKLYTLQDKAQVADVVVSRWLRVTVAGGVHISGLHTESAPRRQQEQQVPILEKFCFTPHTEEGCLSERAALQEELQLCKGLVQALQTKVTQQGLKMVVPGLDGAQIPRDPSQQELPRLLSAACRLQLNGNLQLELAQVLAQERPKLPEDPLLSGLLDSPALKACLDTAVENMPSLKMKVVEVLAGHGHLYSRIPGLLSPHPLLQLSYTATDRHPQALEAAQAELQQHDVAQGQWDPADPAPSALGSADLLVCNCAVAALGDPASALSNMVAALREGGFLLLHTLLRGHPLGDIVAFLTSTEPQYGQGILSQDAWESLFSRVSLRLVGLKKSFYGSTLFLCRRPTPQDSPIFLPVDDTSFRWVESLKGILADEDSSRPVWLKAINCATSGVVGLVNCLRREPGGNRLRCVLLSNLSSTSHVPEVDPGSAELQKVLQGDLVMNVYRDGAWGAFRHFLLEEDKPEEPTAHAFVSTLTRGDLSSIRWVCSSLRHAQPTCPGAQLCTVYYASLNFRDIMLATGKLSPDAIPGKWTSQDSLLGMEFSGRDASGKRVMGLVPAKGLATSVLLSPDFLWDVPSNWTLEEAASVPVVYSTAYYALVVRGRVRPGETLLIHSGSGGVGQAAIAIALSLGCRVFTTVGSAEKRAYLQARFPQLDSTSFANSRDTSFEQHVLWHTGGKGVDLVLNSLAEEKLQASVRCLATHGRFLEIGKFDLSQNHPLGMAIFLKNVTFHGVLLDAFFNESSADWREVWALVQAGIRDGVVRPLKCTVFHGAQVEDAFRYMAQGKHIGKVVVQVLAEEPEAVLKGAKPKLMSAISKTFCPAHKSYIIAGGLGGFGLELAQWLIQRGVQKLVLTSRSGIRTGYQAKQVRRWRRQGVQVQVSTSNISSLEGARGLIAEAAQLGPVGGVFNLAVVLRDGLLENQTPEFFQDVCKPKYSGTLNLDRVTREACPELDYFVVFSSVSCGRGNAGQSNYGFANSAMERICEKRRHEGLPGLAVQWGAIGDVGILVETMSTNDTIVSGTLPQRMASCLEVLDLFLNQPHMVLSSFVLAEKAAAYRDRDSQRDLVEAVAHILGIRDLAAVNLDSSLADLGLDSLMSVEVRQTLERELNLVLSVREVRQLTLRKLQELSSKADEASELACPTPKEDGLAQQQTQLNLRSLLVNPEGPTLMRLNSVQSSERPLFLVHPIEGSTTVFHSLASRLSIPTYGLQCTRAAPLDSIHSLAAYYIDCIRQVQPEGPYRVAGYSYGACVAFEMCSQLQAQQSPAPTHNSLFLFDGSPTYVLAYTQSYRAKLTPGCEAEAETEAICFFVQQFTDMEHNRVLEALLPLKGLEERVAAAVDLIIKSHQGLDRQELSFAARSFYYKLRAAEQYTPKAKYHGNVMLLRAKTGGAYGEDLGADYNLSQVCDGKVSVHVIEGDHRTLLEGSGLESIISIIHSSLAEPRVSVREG

Cc1nc(-c2ccc3c(c2)CCN(CCC2CCC(NC(=O)/C=C/c4ccc(F)cc4)CC2)CC3)no1 (centres undefined)
active: [6] 23.2 µM | [8] 0.248 µM
not listed: [19] | [20]
inactive: all other assays above

CCCCCCCCCCCCCCCCCC(=O)O
active: [6] 50 µM
not listed: [8] | [20]
inactive: all other assays above

Cc1ccc(C)c(C)c1
not listed: [8] | [19] | [20]
inactive: all other assays above

COCCOC[C@H](CC1(C(=O)NC2CCC(C(=O)O)CC2)CCCC1)C(=O)Oc1ccc2c(c1)CCC2 (some centres undefined)
active: [4] 0.204 µM
not listed: [8] | [19] | [20]
inactive: all other assays above

Nc1ccc2c(c1)C(=O)c1ccccc1C2=O
active: [1] 2.86 µM | [3] 26.8 µM | [4] 1.19 µM | [5] 12 µM | [6] 6.31 µM | [10] 3 µM | [12] 9.75 µM | [14] 4.81 µM | [16] 10.4 µM
inactive: [2] | [7] | [9] | [11] | [13] | [15] | [17] | [18]

NCC1(Cc2noc(=O)[nH]2)CCCCC1
active: [6] 73.3 µM
not listed: [2] | [8]
inactive: all other assays above

CCCCOC(=O)CCCCCCCCC(=O)OCCCC
not listed: [2] | [8] | [19]
inactive: all other assays above

CCOC(=O)CCC(=O)OCC
not listed: [8] | [19] | [20]
inactive: all other assays above

— PubChem BioAssay (EPA / NIEHS)
